Assay results: PubChem BioAssay
Where “and” joins values, the source holds several entries; their conditions need not be identical. Equal values may be shown once. Results filed as inconclusive are left out. Calls of active or inactive are those of the source. Unless noted, no stated cut-off is given here; in the data, active means inhibition above about 80%; inactive means the rest.

What was measured:
[1] = viability loss in pontine glioma line – cell-based, SU-DIPG-XIII, MIPE5.0, CellTiter-Glo, qHTS, dose response (AID 1347064; cut-off not given, nearly all actives have AC50 up to about 23 µM;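 on AC50: cells exposed to compound for 48 hours before the viability read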); conditions: CellTiter-Glo ATP luminescence
[2] = growth inhibition of DIPG cells – cell-based, MIPE5.0 library, qHTS (AID 1347068; cut-off not given, nearly all actives have IC50 up to about 30 µM); conditions: SU-DIPG-XXV viability
[3] = growth inhibition, single agent or in combination, cell-based, chromothripsis tumors, cisplatin or BGB combos (AID 1671449); conditions: LFS_MB_P medulloblastoma cells;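 further: cells exposed for 96 hours; 0% = vehicle DMSO and 100% = killing by high DMSO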
[4] = growth inhibition, single agent and combos, cell-based, chromothripsis tumors, cisplatin or BGB combos (AID 1671450); conditions: HDN33 neuroblastoma cells, stronger effect = higher value;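 further: cells exposed to compound for four days; 0% = vehicle DMSO and 100% = cell killing by high DMSO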
[5] = growth inhibition, single agents and combos, ICB984, cell-based, cisplatin or BGB combos, synergistic combos for chromothripsis tumors (AID 1671451; call rule not given here;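 further: cells exposed for 96 hours before readout; 0% = vehicle DMSO and 100% = killing by high DMSO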); conditions: ICB984 medulloblastoma cells, drug combinations, stronger effect = higher value
[6] = growth inhibition, single agents and combos, LFS_MB_1R, cell-based, cisplatin or BGB combos, synergistic combos for chromothripsis tumors (AID 1671452); conditions: LFS_MB_1R medulloblastoma cells, stronger effect = higher value;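 further: cells exposed for 96 hours before readout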
[7] = growth inhibition, single agents and combos, HTB85, cell-based, BGB or cisplatin IC20 combos, synergistic combos for chromothripsis tumors (AID 1671453); conditions: HTB85 osteosarcoma cells, drug combinations, stronger effect = higher value;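 further: cells exposed for 96 hours before readout; 0% = vehicle DMSO and 100% = high DMSO killing control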
[8] = growth inhibition, single agents and combos, CRL2098, cell-based, BGB or cisplatin IC20 combos, synergistic combos for chromothripsis tumors (AID 1671454); conditions: CRL2098 osteosarcoma cells, drug combinations, stronger effect = higher value;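 further: cells exposed for 96 h before readout; 0% = vehicle DMSO and 100% = killing by high DMSO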
[9] = growth inhibition, single agents and combos, HD-MB03, cell-based, BGB or cisplatin IC20 combos, synergistic combos for chromothripsis tumors (AID 1671455; in the data active means inhibition above about 83%;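 further: 0% = vehicle DMSO and 100% = high DMSO as cytotoxic control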); conditions: HD-MB03 medulloblastoma cells, stronger effect = higher value
[10] = growth inhibition, single agents and combos, UWB1.289, cell-based, BGB or cisplatin combos, synergistic combos for chromothripsis tumors (AID 1671456); conditions: UWB1.289 ovarian carcinoma cells, stronger effect = higher value;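 further: cells exposed to compound for four days; 0% = vehicle DMSO and 100% = killing by high DMSO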
[11] = growth inhibition, single agents and combos, LFS_MB_2R, cell-based, cisplatin combos, synergistic combos for chromothripsis tumors (AID 1671457); conditions: LFS_MB_2R medulloblastoma cells, stronger effect = higher value;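 further: cells exposed to compound for four days before readout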
[12] = growth inhibition, MDA-MB-436, cell-based, BGB or cisplatin combos, synergistic combos for chromothripsis tumors (AID 1671458; call rule not given here;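 further: cells exposed for 96 hours; 0% = vehicle DMSO and 100% = killing by high DMSO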); conditions: MDA-MB-436 breast carcinoma growth inhibition, drug combinations, stronger effect = higher value
[13] = UWB1.289_BRCA1 ovarian cancer growth, cell-based, BGB or cisplatin combinations (AID 1671459); conditions: UWB1.289 BRCA1 ovarian carcinoma, drug combinations, stronger effect = higher value
[14] = drug combination toxicity in non-malignant astrocytes – cell-based, BGB or cisplatin IC20 combos, cytotoxicity control for chromothriptic childhood tumor combination screen (AID 1671460); conditions: Human astrocytes, viability inhibition, drug combinations, at 0.5 µM, stronger effect = higher value;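 further: cells exposed to compounds for 96 hours before viability readout; 0% = vehicle and 100% = killing control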
[15] = BT084 cell growth, single and combined drugs, ICGC_MB145, cisplatin and BGB IC40 combos (AID 1671461); conditions: BT084 medulloblastoma cells, drug combinations, stronger effect = higher value;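 further: cells exposed to drugs for 96 hours; 0% = vehicle DMSO and 100% = high DMSO full killing control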
[16] = RCMB18 cell growth, single agent and combined, cisplatin and BGB IC40 combos (AID 1671462); conditions: RCMB18 medulloblastoma cells, stronger effect = higher value;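 further: cells exposed to compound for four days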
[17] = CRL1545 cell growth, single agent and combined, cisplatin and BGB IC20 combos (AID 1671464); conditions: CRL1545 osteosarcoma cells, stronger effect = higher value;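 further: cells exposed to compound for 96 hours before readout; 0% = vehicle DMSO and 100% = high DMSO killing control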
[18] = viability loss in pontine glioma line – cell-based, SU-DIPG-XXV, MIPE5.0, CellTiter-Glo, qHTS, dose response (AID 1347065; cut-off not given, nearly all actives have AC50 up to about 26 µM;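 further: cells exposed to compound for 48 hours before ATP readout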); conditions: CellTiter-Glo ATP luminescence
[19] = liver-stage malaria parasite load reduction – cell-based, known kinase inhibitor set, luminescence, hepatoma host viability (AID 624392; call rule not given here;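 further: infected cells incubated roughly two days before readout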); conditions: Plasmodium liver stage in hepatoma cells, luciferase luminescence, concentration not given here; liver cell % of control: measured here: host liver cell viability; parasite % of control: stronger effect = lower value
[20] = growth inhibition of DIPG cells – cell-based, MIPE4.0 library, CellTiter-Glo luminescence, qHTS (AID 1347066; cut-off not given, nearly all actives have AC50 up to about 30 µM;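 further: cells exposed to compound for 48 hours before readout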); conditions: SU-DIPG-VI viability, CellTiter-Glo ATP luminescence
[21] = viability loss with induced miR-34 in A549 – imaging, A549 dox-inducible miR-34, nuclei and caspase counts, primary screen (AID 1347080;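 active means compounds whose cell count with miR-34 switched on is under 0.7 times the count with it off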); conditions: A549 miR-34 inducible, Hoechst nuclei count, 48 h
[22] = MELAS cybrid and Rieske KO viability enhancers – cell-based, MELAS cybrids, Rieske KO mouse fibroblasts, CellTiter-Glo, primary screen (AID 1508586;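 active means mean z-score across replicates of 1.96 or higher in either the MELAS or the Rieske mutant cell line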;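 further: z relative to plate mean and SD of compound and empty wells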); conditions: low glucose
[23] = JHH-DIPG-1 glioma cell viability, MIPE5.0 library, CellTiter-Glo luminescence, qHTS (AID 1347067; cut-off not given, nearly all actives have AC50 up to about 26 µM;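 further: cells exposed to compound for 48 hours before readout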); conditions: JHH-DIPG-1 glioma viability, CellTiter-Glo ATP luminescence
[24] = measured here: combination with BGB IC40, at 0.05 µM
[25] = measured here: with BGB IC20 combination, at 0.5 µM
[26] = measured here: with cisplatin IC20 combination, at 0.5 µM
[27] = measured here: combination with cisplatin, at 0.5 µM
[28] = measured here: combination with cisplatin, at 5 µM

SMILES: O=c1[nH]c([C@@H]2CCCN2)nc2c1oc1ccc(Cl)cc12
- AC50 [1]: 20.9 µM (active)
- outcome [2]: inactive
- inhibition ([3]; at 0.5 µM, stronger effect = higher value): -0.05% (inactive)
- inhibition ([3]; measured here: combination with BGB IC20, at 0.005 µM): -31.4%
- inhibition ([3]; measured here: combination with BGB IC40, at 0.005 µM): 94.4%
- inhibition [3, 24]: -14%
- inhibition ([3]; measured here: combination with cisplatin, at 0.5 µM, stronger effect = higher value): 64.5%
- inhibition ([3]; measured here: combination with cisplatin, at 5 µM, stronger effect = higher value): -16.4%
- inhibition ([4]; BGB combo, at 5 µM): 1.11%
- inhibition ([4]; at 0.5 µM): -21.3% (inactive)
- inhibition ([4]; cisplatin combo, at 5 µM): -6.62%
- inhibition [4, 25]: -15.4%
- inhibition [4, 26]: -18.8%
- inhibition ([4]; single agent, at 5 µM): 3.38%
- inhibition ([5]; BGB IC20 combo, at 0.005 µM): -39.5%
- inhibition ([5]; BGB IC40 combo, at 0.005 µM): -26.9%
- inhibition ([5]; BGB IC40 combo, at 0.05 µM): -16.5%
- inhibition ([5]; at 0.5 µM): -16.4% (inactive)
- inhibition ([5]; cisplatin combo, at 0.05 µM): -22.5%
- inhibition ([5]; cisplatin combo, at 0.5 µM): -15.6%
- inhibition ([5]; cisplatin combo, at 5 µM): 4.34%
- inhibition ([5]; measured here: 5 uM single agent, at 5 µM): -19.5%
- inhibition ([6]; at 0.5 µM): -31% (inactive)
- inhibition [6, 24]: -29.1%
- inhibition [6, 27]: -68.3%
- inhibition [6, 28]: -10.2%
- inhibition ([7]; at 0.5 µM): -12.9% (inactive)
- inhibition ([7]; measured here: with BGB IC20, at 0.5 µM): -9.31%
- inhibition ([7]; measured here: with BGB IC20, at 5 µM): -19.7%
- inhibition ([7]; measured here: with cisplatin IC20, at 0.5 µM): -5.61%
- inhibition ([7]; measured here: with cisplatin IC20, at 5 µM): -2.34%
- inhibition ([7]; single agent, at 5 µM): -2.45%
- inhibition ([8]; at 0.5 µM): -86.2% (inactive)
- inhibition ([8]; measured here: combination with BGB at IC20, at 0.5 µM): -77.4%
- inhibition ([8]; measured here: combination with cisplatin at IC20, at 0.5 µM): -117%
- inhibition ([9]; at 0.5 µM): -12.2% (inactive)
- inhibition ([9]; measured here: combo with BGB at IC20, at 0.5 µM): -2.56%
- inhibition ([9]; measured here: combo with cisplatin at IC20, at 0.5 µM): -27.5%
- inhibition ([10]; at 0.5 µM): -17.8% (inactive)
- inhibition ([10]; measured here: inhibition with BGB combination, at 0.05 µM): -12.3%
- inhibition ([10]; measured here: inhibition with cisplatin combination, at 0.05 µM): -25.4%
- inhibition ([11]; at 0.5 µM): -16% (inactive)
- inhibition [11, 27]: -22.2%
- inhibition [11, 28]: -24.3%
- inhibition ([12]; at 0.5 µM): -35% (inactive)
- inhibition ([12]; measured here: BGB combination, at 0.5 µM): -39.6%
- inhibition ([12]; measured here: BGB combination, at 5 µM): -62.1%
- inhibition ([12]; measured here: cisplatin combination, at 0.5 µM): -52.2%
- inhibition ([12]; measured here: cisplatin combination, at 5 µM): -71.9%
- inhibition ([13]; BGB combination, concentration series, at 5 µM): -4.02%
- inhibition ([13]; at 0.5 µM): -15.4% (inactive)
- inhibition ([13]; cisplatin combination, concentration series, at 5 µM): -5.14%
- inhibition [14]: 1.64% (inactive)
- inhibition ([14]; measured here: combo with BGB IC20): 11.1%
- inhibition ([14]; measured here: combo with cisplatin IC20): -0.305%
- inhibition ([15]; at 0.5 µM): 18.2% (inactive)
- inhibition ([15]; cisplatin combination, at 0.5 µM): 0.765%
- inhibition ([15]; cisplatin combination, at 5 µM): -129%
- inhibition ([15]; measured here: BGB IC40 combination 0.05 uM, at 0.05 µM): -10.1%
- inhibition ([15]; single agent, at 5 µM): 7.55%
- inhibition ([16]; at 0.5 µM): -15.8% (inactive)
- inhibition ([16]; cisplatin combo, at 5 µM): -8.27%
- inhibition ([16]; measured here: BGB IC40 combination, at 0.05 µM): 3.23%
- inhibition [16, 27]: -15.3%
- inhibition ([16]; single agent, at 5 µM): -12.8%
- inhibition ([17]; at 0.5 µM): -44.6% (inactive)
- inhibition [17, 25]: -65.7%
- inhibition [17, 26]: -36.2%
- inhibition ([17]; single agent, at 0.05 µM): -56%
- inhibition ([17]; single agent, at 5 µM): -51.5%

SMILES: C[C@@H]1C[C@H](N)C[C@H](c2ccncc2NC(=O)c2ccc(F)c(-c3c(F)cccc3F)n2)C1
- AC50 [18]: 9.34 µM (active)

SMILES: Nc1nc(OC(c2ccc(-c3cccc(F)c3)cc2)C(F)(F)F)cc(-c2ccc(C[C@@H](N)C(=O)O)cc2)n1 (stereo partly specified)
- AC50 [18]: 23.5 µM (active)

SMILES: CN(C)CCOc1cc(-c2cn[nH]c2)ccc1NC(=O)C1COc2ccccc2O1 (stereo unspecified)
- liver cell % of control [19]: 74.6% and 79.4% and 100%
- parasite % of control [19]: 63.3% (inactive) and 69.1% (inactive) and 49.5% (inactive)
- AC50 [18]: 7.42 µM (active)
- outcome [20]: inactive

SMILES: C#Cc1cccc(Nc2ncnc3cc4c(cc23)OCCOCCOCCO4)c1
- outcome [1]: inactive
- fold change ([21]; stronger effect = lower value, cell number ratio, induced over uninduced): 1.01 (inactive)
- fold change ([21]; measured here: relative caspase fold change +Dox/-Dox): 0.44
- cell count ([21]; measured here: total cells with miR-34 induction, stronger effect = lower value): 7300
- cell count ([21]; measured here: total cells without miR-34 induction): 7200
- z-score ([22]; MELAS cybrid survival, CellTiter-Glo 48 h, stronger effect = higher value): 0.219 (inactive)
- z-score ([22]; Rieske KO mouse fibroblast survival, CellTiter-Glo 72 h): 0.164

SMILES: Cn1cc(-c2cc(Oc3cc(F)c(NC(=O)C4(C(=O)Nc5ccccc5)CC4)cc3F)ccn2)cn1
- AC50 [18]: 16.6 µM (active)
- AC50 [23]: 18.6 µM (active)

SMILES: CCc1cc(/C(C)=N/OCc2ccc(C3CCCCC3)c(C(F)(F)F)c2)ccc1CN1CC(C(=O)O)C1
- AC50 [18]: 18.6 µM (active)
- outcome [20]: inactive

SMILES: CC1(C)CC[C@]2(C(=O)O)CC[C@]3(C)C(=CC[C@@H]4[C@@]5(C)C[C@@H](O)[C@H](O)C(C)(C)[C@@H]5CC[C@]43C)[C@@H]2C1
- AC50 [18]: 20.9 µM (active)

SMILES: CSC[C@H]1CN(Cc2c[nH]c3c(N)ncnc23)C[C@@H]1O
- outcome [1]: inactive
- outcome [23]: inactive
- outcome [2]: inactive
